Hit rate of the full screen: of about 5,700 compounds, about 85 (1%) were called active. Cut-off read from the data, not from the text of the source: active = p53-positive nuclei above about 36% (passing the limit was not always enough); inactive = the rest. Shown is part of a subset that was picked to be rich in actives.
Assays:
[1] = nuclear p53 accumulation, HPV+ cells – imaging, p53-positive nuclei imaging, 24 h, 48 h (AID 1508601); settings: 24/48 h
[2] = target: Cellular tumor antigen p53 (Homo sapiens) (UniProt P04637); assay: as above; settings: 24/48 h, stronger effect = higher value
[3] = measured here: cell number at 24 h, Library stock concentration: 3.33 mM
[4] = measured here: cell number at 48 h, Library stock concentration: 3.33 mM
[5] = Library stock concentration: 3.33 mM
[6] = measured here: p53 positive nuclei at 24 h, Library stock concentration: 3.33 mM
[7] = measured here: cell number at 24 h, Library stock concentration: 10 mM
[8] = measured here: cell number at 48 h, Library stock concentration: 10 mM
[9] = Library stock concentration: 10 mM
[10] = measured here: p53 positive nuclei at 24 h, Library stock concentration: 10 mM

Cellular tumor antigen p53 (Homo sapiens), sequence (P04637 whole entry, looked up): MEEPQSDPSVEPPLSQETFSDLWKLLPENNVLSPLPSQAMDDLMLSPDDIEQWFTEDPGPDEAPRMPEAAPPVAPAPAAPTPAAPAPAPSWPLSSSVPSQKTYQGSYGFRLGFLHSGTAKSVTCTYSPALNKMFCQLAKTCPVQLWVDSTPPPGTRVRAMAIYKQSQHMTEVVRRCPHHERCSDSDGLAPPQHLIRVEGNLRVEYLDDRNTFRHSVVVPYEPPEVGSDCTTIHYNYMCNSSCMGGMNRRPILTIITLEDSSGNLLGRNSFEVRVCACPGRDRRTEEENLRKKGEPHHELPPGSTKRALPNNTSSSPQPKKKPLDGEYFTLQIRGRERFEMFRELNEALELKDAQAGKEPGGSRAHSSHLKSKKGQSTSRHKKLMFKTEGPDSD

O=C1C(c2c(O)[nH]c3ccccc23)=Nc2ccccc21
nuclei count, normalised [1, 3]: 97.7% | nuclei count, normalised [1, 4]: 95.2% | p53-positive nuclei, normalised [2, 5]: 0.364% (inactive) | p53-positive nuclei, normalised [2, 6]: -0.221%

OCC1OC(n2cnc3c2NC=NCC3O)CC1O (stereo not drawn)
nuclei count, normalised ([1]; measured here: cell number at 24 h, Library stock concentration: 500 nM): 123% | nuclei count, normalised ([1]; measured here: cell number at 24 h, Library stock concentration: 1.5 uM): 117% | nuclei count, normalised ([1]; measured here: cell number at 24 h, Library stock concentration: 4.6 uM): 116% | nuclei count, normalised ([1]; measured here: cell number at 24 h, Library stock concentration: 13.7 uM): 127% | nuclei count, normalised ([1]; measured here: cell number at 24 h, Library stock concentration: 41 uM): 122% | nuclei count, normalised ([1]; measured here: cell number at 24 h, Library stock concentration: 123 uM): 124% | nuclei count, normalised ([1]; measured here: cell number at 24 h, Library stock concentration: 370 uM): 121% | nuclei count, normalised ([1]; measured here: cell number at 24 h, Library stock concentration: 1.111 mM): 120% | nuclei count, normalised ([1]; measured here: cell number at 24 h, Library stock concentration: 3.333 mM): 122% | nuclei count, normalised [1, 7]: 117% | nuclei count, normalised ([1]; measured here: cell number at 48 h, Library stock concentration: 500 nM): 119% | nuclei count, normalised ([1]; measured here: cell number at 48 h, Library stock concentration: 1.5 uM): 112% | nuclei count, normalised ([1]; measured here: cell number at 48 h, Library stock concentration: 4.6 uM): 114% | nuclei count, normalised ([1]; measured here: cell number at 48 h, Library stock concentration: 13.7 uM): 119% | nuclei count, normalised ([1]; measured here: cell number at 48 h, Library stock concentration: 41 uM): 118% | nuclei count, normalised ([1]; measured here: cell number at 48 h, Library stock concentration: 123 uM): 113% | nuclei count, normalised ([1]; measured here: cell number at 48 h, Library stock concentration: 370 uM): 117% | nuclei count, normalised ([1]; measured here: cell number at 48 h, Library stock concentration: 1.111 mM): 114% | nuclei count, normalised ([1]; measured here: cell number at 48 h, Library stock concentration: 3.333 mM): 113% | nuclei count, normalised [1, 8]: 114% | p53-positive nuclei, normalised ([2]; Library stock concentration: 500 nM): -0.173% (inactive) | p53-positive nuclei, normalised ([2]; Library stock concentration: 1.5 uM): -0.175% (inactive) | p53-positive nuclei, normalised ([2]; Library stock concentration: 4.6 uM): -0.091% (inactive) | p53-positive nuclei, normalised ([2]; Library stock concentration: 13.7 uM): -0.0972% (inactive) | p53-positive nuclei, normalised ([2]; Library stock concentration: 41 uM): 0.0195% (inactive) | p53-positive nuclei, normalised ([2]; Library stock concentration: 123 uM): 0.029% (inactive) | p53-positive nuclei, normalised ([2]; Library stock concentration: 370 uM): -0.058% (inactive) | p53-positive nuclei, normalised ([2]; Library stock concentration: 1.111 mM): -0.0904% (inactive) | p53-positive nuclei, normalised ([2]; Library stock concentration: 3.333 mM): -0.125% (inactive) | p53-positive nuclei, normalised [2, 9]: -0.0529% (inactive) | p53-positive nuclei, normalised ([2]; measured here: p53 positive nuclei at 24 h, Library stock concentration: 500 nM): -0.0351% | p53-positive nuclei, normalised ([2]; measured here: p53 positive nuclei at 24 h, Library stock concentration: 1.5 uM): -0.148% | p53-positive nuclei, normalised ([2]; measured here: p53 positive nuclei at 24 h, Library stock concentration: 4.6 uM): -0.0281% | p53-positive nuclei, normalised ([2]; measured here: p53 positive nuclei at 24 h, Library stock concentration: 13.7 uM): 0.0187% | p53-positive nuclei, normalised ([2]; measured here: p53 positive nuclei at 24 h, Library stock concentration: 41 uM): -0.0912% | p53-positive nuclei, normalised ([2]; measured here: p53 positive nuclei at 24 h, Library stock concentration: 123 uM): -0.0944% | p53-positive nuclei, normalised ([2]; measured here: p53 positive nuclei at 24 h, Library stock concentration: 370 uM): -0.0326% | p53-positive nuclei, normalised ([2]; measured here: p53 positive nuclei at 24 h, Library stock concentration: 1.111 mM): -0.148% | p53-positive nuclei, normalised ([2]; measured here: p53 positive nuclei at 24 h, Library stock concentration: 3.333 mM): -0.0881% | p53-positive nuclei, normalised [2, 10]: -0.148%

CC(C)CC(NC(=O)C(Cc1ccccc1)NC(=O)c1cnccn1)B(O)O (stereo not drawn)
nuclei count, normalised [1, 3]: 47.9% | nuclei count, normalised [1, 4]: 41.9% | p53-positive nuclei, normalised [2, 5]: 106% (active) | p53-positive nuclei, normalised [2, 6]: 125%

CC(C)C[C@H](NC(=O)[C@@H](O)[C@H](N)Cc1ccccc1)C(=O)O
nuclei count, normalised ([1]; measured here: cell number at 24 h, concentration not given here): 97.2% | nuclei count, normalised ([1]; measured here: cell number at 48 h, concentration not given here): 105% | p53-positive nuclei, normalised ([2]; concentration not given here): -0.0349% (inactive) | p53-positive nuclei, normalised ([2]; measured here: p53 positive nuclei at 24 h, concentration not given here): -0.0296%

CC(C)CC(NC(=O)C(O)C(N)Cc1ccccc1)C(=O)O (stereo not drawn)
nuclei count, normalised ([1]; measured here: cell number at 24 h, Library stock concentration: 80 uM): 115% | nuclei count, normalised ([1]; measured here: cell number at 24 h, Library stock concentration: 400 uM): 119% | nuclei count, normalised ([1]; measured here: cell number at 24 h, Library stock concentration: 2 mM): 104% | nuclei count, normalised [1, 7]: 105% | nuclei count, normalised ([1]; measured here: cell number at 48 h, Library stock concentration: 80 uM): 111% | nuclei count, normalised ([1]; measured here: cell number at 48 h, Library stock concentration: 400 uM): 113% | nuclei count, normalised ([1]; measured here: cell number at 48 h, Library stock concentration: 2 mM): 108% | nuclei count, normalised [1, 8]: 111% | p53-positive nuclei, normalised ([2]; Library stock concentration: 80 uM): -0.159% (inactive) | p53-positive nuclei, normalised ([2]; Library stock concentration: 400 uM): -0.07% (inactive) | p53-positive nuclei, normalised ([2]; Library stock concentration: 2 mM): -0.0155% (inactive) | p53-positive nuclei, normalised [2, 9]: 0.0117% (inactive) | p53-positive nuclei, normalised ([2]; measured here: p53 positive nuclei at 24 h, Library stock concentration: 80 uM): -0.122% | p53-positive nuclei, normalised ([2]; measured here: p53 positive nuclei at 24 h, Library stock concentration: 400 uM): 0.00728% | p53-positive nuclei, normalised ([2]; measured here: p53 positive nuclei at 24 h, Library stock concentration: 2 mM): -0.122% | p53-positive nuclei, normalised [2, 10]: 0.0829%

— PubChem BioAssay AID1508601 (ICCB-Longwood Screening Facility, Harvard Medical School, 2020)
